# Only some compounds are listed: those with a hit (about 1.5% of all), similar ones and a draw of the others.
# IL1B cytotox: HUVEC cytotoxicity counter-screen, IL-1B stimulated; HUVEC cell count loss, Hoechst imaging; cell count reduction, % at 2 µM; actives 0.41% (n = 94,000);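 active = cell count reduction more than 3 SD above the screen-wide mean, cut at about 70% in these data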;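 also: normalized per plate to untreated control cells as the no-loss baseline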
# NFkB transloc pot: enhances IL-1B driven NFkB nuclear translocation; HUVEC IL-1B NFkB p65 nuclear translocation imaging; activation, % at 2 µM; actives 0.3% (n = 94,000); AID 819;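 active = activation above 40%, about the mean plus 3 SD, also judged a hit on visual image review; inconclusive = activation above 40% but not a hit on visual review; inactive = activation not above 40% and no visual hit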;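 also: percent activation is computed from the nuclear over cytoplasmic p65 intensity ratio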
# TNFa cytotox: HUVEC cytotoxicity counter-screen, TNF alpha stimulated. actives 0.17% (n = 93,000). HUVEC TNFalpha-stimulated, Hoechst cell count, imaging. AID 848. cell count reduction, % at 2 µM;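 active = cell count reduction exceeding the screen mean by over 5 SD, scaled to untreated wells per plate, cut at about 78% in these data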;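 also: cells counted after 24 h of TNF alpha exposure following the 1 h pretreatment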
# IL1B NFkB inh: blocks IL-1B driven NFkB nuclear translocation in HUVEC cells; HUVEC IL-1B NFkB p65 nuclear translocation imaging; inhibition, % at 2 µM; actives 0.43% (n = 94,000);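 active = inhibition above about 30% together with a positive call from visual inspection of the well image, limit read from the data; inconclusive = inhibition above a set limit but visual check negative; inactive = inhibition not above a set limit, visual check negative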;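 also: nuclear over cytoplasmic p65 intensity ratio measured by imaging; 0% = IL-1B stimulated DMSO wells and 100% = unstimulated DMSO wells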
# VCAM1 TNFa inh: reduces TNF alpha induced VCAM1 expression in HUVEC. HUVEC TNFa-induced VCAM-1 immunofluorescence, high-content imaging. inhibition, % at 2 µM. actives 0.48% (n = 95,000). AID 802;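 active = inhibition above the batch mean plus 3 SD, with images confirmed as a hit by eye, cut at about 37% in these data; inconclusive = inhibition above that limit but hit not confirmed in images; inactive = inhibition not above that limit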;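 also: 0% = TNF-stimulated DMSO wells and 100% = unstimulated control wells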
# Numbers without * were called inactive; ? = inconclusive; nt = no result shown.
SMILES,IL1B cytotox,NFkB transloc pot,TNFa cytotox,IL1B NFkB inh,VCAM1 TNFa inh
Cc1noc(NS(=O)(=O)c2ccc(NC(=O)CSc3nc4c(cc3C#N)CCC4)cc2)c1C,18,68*,3,-68,2
Cc1nn2cnc3sc4c(c3c2nc1=O)CCCC4,-52,0,6,0,17
Cc1cc(NC(=O)CSc2nc3sc(C)c(C)c3c(=O)n2C2CCCC2)no1,-8,2,-8,-2,5
Cc1[nH]c2ccccc2c1Cc1n[nH]c(=S)o1,13,46*,-30,-46,12
COc1cccc(CN(CC2CCCO2)S(=O)(=O)c2ccc(S(=O)(=O)N(C)C)cc2)c1 (stereo unspecified),0,14,-24,-14,5
CCC1CC(CSc2ncn[nH]2)OC1=O (stereo unspecified),-18,-9,-4,9,1
O=C(O)c1coc2ccccc12,-18,57*,-22,-57,10
COCc1nnc(NS(=O)(=O)c2c(C)cc(C)cc2C)s1,7,-1,-46,1,-21
Cc1c(C)c2c(C)[nH]nc2oc1=O,76*,-14,-16,14,2
CN(C)S(=O)(=O)c1cccc(C(=O)N2CCN(Cc3ccccc3)CC2)c1,16,5,-5,-5,5
Clc1cc(Sc2ccc(Br)cc2)nnc1-c1ccccc1,13,13,-4,-13,-3
COc1ccc(/C=C/C(=O)c2ccccc2)cc1COc1ccc(F)cc1,-28,15,-5,-15,8
COc1ccc(C2CC(=O)c3cnc(NC(=O)c4ccccc4)nc3C2)c(OC)c1 (stereo unspecified),-19,10,-50,-10,-3
CNC(=S)Nc1cc(OC)ccc1OC,-19,3,-14,-3,6
COc1cccc(/C=N/NC(=O)CSc2nnc(C)n2-c2ccccc2)c1O,-6,-23,-8,24,6
O=C(N/N=C/c1cccc(F)c1)c1cc(-c2ccco2)nc2ccccc12,-23,1,-6,-1,3
Cc1ccc(-c2nn3c(C)nnc3s2)cc1NC(=O)C(C)C,5,42*,-14,-42,13
Cn1c(CNc2ccccc2O)nc2ccccc21,-8,4,89*,-4,59*
CCN(CC)CCN1C(=O)C(=O)/C(=C(/O)c2cccc(OC)c2)C1c1ccccn1 (stereo unspecified),-2,7,-22,-7,2
S=c1[nH]nc(-c2ccccc2Cl)n1CC1CCCO1 (stereo unspecified),70*,23,-6,-23,8
N#Cc1cc2c(nc1SCC(=O)N1CCCCC1)CCCC2,26,0,19,0,52*
Cc1cc(NCCOCCO)n2ncc(-c3ccc(Cl)cc3)c2n1,91*,29,-23,-29,15
CCCn1c(SCC(=O)NCc2ccco2)nc2c1c(=O)n(C)c(=O)n2C,81*,-8,19,8,-6
CC1=NNC(=O)/C1=C\c1cn(-c2ccccc2)nc1-c1ccc(Cl)cc1,25,-71,84*,71*,99*
CCCS(=O)(=O)C(=C(Nc1ccc(OC)cc1)Nc1ccc(OC)cc1)S(=O)(=O)CCC,-12,-2,3,2,19
SMILES,IL1B cytotox,NFkB transloc pot,TNFa cytotox,IL1B NFkB inh,VCAM1 TNFa inh
O=C1N2CCSC2=NC1(Nc1ccccn1)C(F)(F)F (stereo unspecified),-24,22,-18,-22,86*
COc1ccccc1NC(=S)N1CCC(c2nc3cc(C)c(C)cc3[nH]2)CC1,-15,-56,-8,56*,8
Cn1c(SCc2ccc(Cl)cc2Cl)nc(C(F)(F)F)cc1=O,-91,44*,2,-44,3
COc1cc(Cl)ccc1S(=O)(=O)n1nc(C)cc1C,-19,-3,-19,3,12
O=C(Nc1ccccc1)c1ccn[nH]1,19,-31,-7,31*,-12
Cc1ccc(C(C2C(=O)CC(C)(C)CC2=O)C2C(=O)CC(C)(C)CC2=O)s1,-9,-16,-9,16,2
Cc1cc2nc(-c3ccc(SCc4ccc(C#N)cc4)nc3)[nH]c2cc1C,-58,16,5,-16,-6
COc1ccc(Cn2nnnc2C(c2cccs2)N2CCSCC2)cc1 (stereo unspecified),6,-3,88*,3,87*
CCOC(=O)C1CCCN(S(=O)(=O)c2cn(C)c(=O)n(C)c2=O)C1 (stereo unspecified),0,-10,79*,10,-24
CCCOC(=O)NC(CC)COC(=O)Nc1cccc(C)c1C (stereo unspecified),8,4,-13,-4,36
CC1CC(C)CN(CCCNC(=O)c2ccc3c(c2)NC(=O)C(N2CCCCC2)S3)C1 (stereo unspecified),7,-7,0,7,-3
CCNc1nc(NC(C)C)nc(Nn2cnnc2)n1,90*,-96,-12,96*,-35
CCOC(=O)/C=C/S(=O)(=O)c1ccc(NC(C)=O)cc1,-8,-33,18,33*,-20
O=C(O)Cc1ccc(NC(=O)C2CC=CCC2C(=O)O)cc1 (stereo unspecified),3,0,57,0,55*
O=C(CCl)Nc1cc(-c2ccccc2)nn1-c1ccccc1,88*,17,-2,-17,15
CCOC(=O)CSc1nc(-c2ccccc2)nc2ccccc12,8,2,-15,-2,16
CCCN1Cc2cccc(C(=O)N3CCN(c4ccccc4)CC3)c2C1=O,94*,32,0,-32,14
COc1cccc(C(=O)N/N=C/c2ccc(OC3CSC3)cc2)c1,7,20,94*,-20,nt
COc1ccc(Br)cc1C(=O)Nc1cccc(C)c1,-32,22,-14,-22,0
O=C(NCc1cccnc1)c1cc(-c2cccs2)on1,-28,18,-46,-18,-10
O=C1C(=O)c2ccc(-c3ccccc3)cc2-c2ccccc21,21,14,22,-14,64*
Cn1c(SCc2cc(=O)n3cc(Br)ccc3n2)nnc1C1COc2ccccc2O1 (stereo unspecified),-10,6,-15,-6,-18
CCOc1ccccc1Nc1nc(N)nc(CN(C)C2CCCCC2)n1,-7,-12,-23,12,-4
COc1ccccc1NC(=O)CNC(=O)c1ccccc1,-12,1,-19,0,-1
CCCCN(C(=O)NC(=O)Nc1cccc(C)c1C)S(C)(=O)=O,20,1,70,-1,90*
O=C1c2cccc3c([N+](=O)[O-])ccc(c23)C(=O)N1c1nccs1,35,-10,29,10,76*
CC(OC(=O)c1cccs1)C(=O)NCc1ccc2c(c1)OCO2 (stereo unspecified),8,-7,-12,7,-11
CCCOc1cc(C)c(S(=O)(=O)n2ccc(C)n2)cc1C,10,-9,-18,9,3
O=C(CCCNC(=O)/C(=C\c1ccc(F)cc1)NC(=O)c1ccccc1)OCc1ccccc1,2,9,-21,-9,-7
FC(F)(F)c1ccc(CN2CCCCCC2)cc1,-8,-4,-14,4,-17
